From PubChem BioAssay (NCI)
The panel holds about 79,000 compounds, 15% with a hit somewhere; the sample as a whole holds those more often. Unmarked numbers belong to inactive results. Active and inactive are the calls of the source. Cut-off read from the data, not from the text of the source: active = growth inhibition above about 70%; inactive = the rest.

Legend:
[1] = NCI Yeast Anticancer Drug Screen. Data for the rad50 strain (AID 155);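 note: 0% = growth of vehicle-only cultures of the same strain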; details: S. cerevisiae rad50 strain growth inhibition, active compounds read high
Procedure, shortened: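 Yeast carrying a defined DNA repair defect were exposed to test compounds, and growth was compared with vehicle-treated controls to give percent inhibition.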

[2] = NCI Yeast Anticancer Drug Screen. Data for the mec2-1 strain (AID 157); details: S. cerevisiae mec2-1 strain, active compounds read high
Procedure, shortened: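 Yeast mec2-1 mutant treated with compound. Readout: growth inhibition vs vehicle controls.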

[3] = NCI Yeast Anticancer Drug Screen. Data for the sgs1 mgt1 strain (AID 161);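 note: 0% = growth of cultures given vehicle only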; details: S. cerevisiae sgs1 mgt1 strain, active compounds read high
Procedure, shortened: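 Read-out: growth inhibition vs vehicle controls. Cells: mutant yeast strain deficient in DNA damage repair.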

[4] = NCI Yeast Anticancer Drug Screen. Data for the cln2 rad14 strain (AID 165);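 note: 0% = growth equal to vehicle treated cultures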; details: S. cerevisiae cln2 rad14 strain, active compounds read high
Procedure, shortened: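 cln2 rad14 yeast strain; compound exposure; growth inhibition read vs vehicle controls.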

[5] = NCI Yeast Anticancer Drug Screen. Data for the bub3 strain (AID 167); details: S. cerevisiae bub3 mutant strain, active compounds read high
Procedure, shortened: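 Compounds were applied to a genetically altered yeast strain carrying a cell-cycle control defect. Growth inhibition was scored against vehicle-treated controls.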

[6] = NCI Yeast Anticancer Drug Screen. Data for the mlh1 rad18 strain (AID 175); details: S. cerevisiae mlh1 rad18 strain growth inhibition, active compounds read high
Procedure, shortened: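 Yeast w/ defined DNA-repair lesions; compound exposure; growth vs vehicle controls → % inhibition.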

[7] = at 5.0 µM (retest, dose inferred, filed as 0.5)
[8] = at 50.0 µM (retest, dose inferred, filed as 5.0)

SMILES | growth inhibition [1, 7] | growth inhibition [1, 8] | growth inhibition ([1]; at 50.0 µM) | growth inhibition [2, 7] | growth inhibition [2, 8] | growth inhibition ([2]; at 50.0 µM) | growth inhibition [3, 7] | growth inhibition [3, 8] | growth inhibition ([3]; at 50.0 µM) | growth inhibition [4, 7] | growth inhibition [4, 8] | growth inhibition ([4]; at 50.0 µM) | growth inhibition [5, 7] | growth inhibition [5, 8] | growth inhibition ([5]; at 50.0 µM) | growth inhibition [6, 7] | growth inhibition [6, 8] | growth inhibition ([6]; at 50.0 µM)
CN=C(N)NN=C(c1ccc(Cl)cc1)c1ccc(Cl)cc1 | 32% | 99% (active) | 87.8% (active) | 30% | 99% (active) | 91.2% (active) | 51% | 99% (active) | 87.5% (active) | 48% | 98% (active) | 85% (active) | 52% | 99% (active) | 83.2% (active) | 25% | 98% (active) | 92.4% (active)
CC(=O)Nc1ccc(C(=O)NN2C(=O)C(Cl)C2c2cc(Br)cc(Br)c2O)cc1 (stereo not given) | 20% | -5% | -18% | -6% | 5% | -25.1% | -1% | -7% | -23.4% | 0% | 12% | 2% | -17% | -11% | 0.85% | 7% | 26% | -35%
CC1(C)CC(=O)C(/C=N/c2nc(-c3cccc([N+](=O)[O-])c3)cs2)=C(O)C1 | 17% | 99% (active) | 99% (active) | 15% | 99% (active) | 99% (active) | 5% | 99% (active) | 99% (active) | -7% | 99% (active) | 98.5% (active) | 20% | 99% (active) | 99.1% (active) | 14% | 99% (active) | 99% (active)
CCCCCCCCCCNC(=O)CBr | 2% | 99% (active) | 83.7% (active) | -2% | 100% (active) | 64.8% | -3% | 99% (active) | -1.3% | 5% | 100% (active) | 18.9% | 14% | 99% (active) | 97.8% (active) | 6% | 99% (active) | 94% (active)
CCCN(CCC)C(=S)N/N=C/c1cccc(C)n1 | -8% | 100% (active) | 90.3% (active) | -33% | 99% (active) | 93.2% (active) | -40% | 98% (active) | 92.8% (active) | -9% | 100% (active) | 93.1% (active) | -32% | 100% (active) | 92.5% (active) | -8% | 99% (active) | 89.7% (active)
O=S1Nc2ccccc2S1 (stereo not given) | 0% | 18% | 58% | -1% | 33% | 85.2% (active) | 2% | 42% | 99.2% (active) | -8% | 37% | 97% (active) | -1% | 77% (active) | 98.7% (active) | -1% | 41% | 96.2% (active)
CSC(=S)n1nc(-c2cccs2)c(N=Nc2ccc(Cl)cc2)c1C(F)(F)F | 29% | 63% | 83.8% (active) | 1% | 86% (active) | 93.4% (active) | 20% | 75% (active) | 46.5% | 14% | 49% | 65.4% | 14% | 87% (active) | 75.3% (active) | 19% | 56% | 96.1% (active)
O=C(/C(=N/O)[n+]1ccccc1)c1ccccc1 | -4% | 69% | 73.2% (active) | -3% | 60% | 26.8% | -9% | 33% | 41.7% | -6% | -7% | -10.8% | -1% | 94% (active) | 41.8% | 4% | 53% | 78.5% (active)
COc1c2c3c(ccnc3c3ccccc13)C(=O)N2C | 29% | 84% (active) | 83% (active) | 15% | 72% (active) | 71.3% (active) | 19% | 75% (active) | 77.7% (active) | -3% | 52% | 61% | 0% | 72% (active) | 75.6% (active) | 17% | 76% (active) | 75% (active)
O=C(NCCCCCCNC(=O)n1cc(F)c(=O)[nH]c1=O)NC1C(O)OC(CO)C(O)C1O (stereo not given) | 63% | 89% (active) | 93.9% (active) | 80% (active) | 96% (active) | 97.6% (active) | 83% (active) | 93% (active) | 93.1% (active) | 34% | 84% (active) | 51% | 22% | 90% (active) | 80% (active) | 48% | 90% (active) | 88.2% (active)
